Source: PubChem BioAssay (National Center for Advancing Translational Sciences (NCATS))
G9a block: blocks human histone lysine methyltransferase G9a; AID 504332; Potency, µM (series often up to 102 µM), without a hit: at the top dose activity, negative = inhibition, most hits filed as inhibitors; G9a H3K9 monomethylation, AlphaScreen, 2 h; 350,000 compounds, 8.8% hits; further: on the % scale 0 is the no-effect control and ±100 the full control effect; nearly all actives have a fitted effect of over 75% in size
Target sequence (Q96KQ7 913-1193 limits assumed): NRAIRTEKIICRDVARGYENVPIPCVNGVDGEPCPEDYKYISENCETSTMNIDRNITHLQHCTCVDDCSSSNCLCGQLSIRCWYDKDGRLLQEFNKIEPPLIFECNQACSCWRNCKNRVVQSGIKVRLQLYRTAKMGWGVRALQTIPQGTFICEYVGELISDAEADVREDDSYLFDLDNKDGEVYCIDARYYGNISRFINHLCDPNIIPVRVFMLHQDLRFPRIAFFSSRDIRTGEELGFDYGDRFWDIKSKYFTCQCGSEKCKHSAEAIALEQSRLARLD
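Chemiluminescent proximity detection of H3K9 monomethylation, read after 10 min bead incubation in the dark. Reaction: 20 nM G9a, 500 nM biotin-H3K9 peptide, 20 uM SAM cofactor, 2 h, room temperature, following 15 min enzyme-compound preincubation.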
JMJD2A Tudor: inhibitors of human JMJD2A Tudor domain; AlphaScreen JMJD2A-Tudor / H3K4me3 peptide binding; Potency, µM (doses to about 114 µM), for the others: at the top dose activity change, negative = inhibition, most hits filed as inhibitors; 390,000 compounds, 4.4% hits; AID 504339; further: on the % scale 0 is the no-effect control and ±100 the full control effect; nearly all actives have a fitted effect of over 50% in size
GLS inh: inhibitors of human glutaminase (GLS); O94925; GLS enzymatic activity, qHTS titration; Potency, µM (doses to about 45.5 µM), for the others: at the top dose activity change, negative = inhibition, most hits filed as inhibitors; 410,000 compounds, 0.21% hits; further: on the % scale 0 is the no-effect control and ±100 the full control effect
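Human kidney-isoform GLS in 45 mM KH2PO4 pH 8.2, 0.02% Tween-20, with compound, started with 1mM L-Glutamine (added stock). Glutamate oxidase/HRP/Amplex red coupled fluorescence read at start and after 30 min at RT.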
HP1b binding inh: inhibitors of HP1-beta chromodomain binding to methylated histone tails | AlphaScreen HP1-beta / biotin-H3K9me3 peptide binding | 390,000 compounds, 0.56% hits | AID 540317 | Potency, µM (highest dose often 114 µM), without a hit: at the highest dose activity change, negative = inhibition, most hits filed as inhibitors; further: nearly all actives have a fitted effect of over 70% in size
Target sequence (P83916 whole entry, looked up): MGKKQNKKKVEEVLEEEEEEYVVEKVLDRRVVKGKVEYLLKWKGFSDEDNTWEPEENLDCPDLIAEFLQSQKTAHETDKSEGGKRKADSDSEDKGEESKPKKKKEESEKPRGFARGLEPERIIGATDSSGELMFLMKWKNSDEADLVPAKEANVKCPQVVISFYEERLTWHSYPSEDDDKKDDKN
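HP1-beta protein (50 nM final) preincubated 30 min at room temperature with biotinylated H3(1-18)K9me3 peptide (50 nM) in PBS pH 7.4, 0.01% Tween-20, then compound added for 30 min. AlphaScreen streptavidin donor/nickel chelate acceptor beads (10 ug/mL final), 30 min dark, luminescence read.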
BAZ2B block: BAZ2B (human) inhibition | Potency, µM (doses to about 114 µM), inactives show at the highest dose activity change, negative = inhibition, usual class: inhibitors | 360,000 compounds, 4.4% hits | Q9UIF8 | AlphaScreen BAZ2B-H3K14Ac peptide displacement; further: on the % scale 0 is the no-effect control and ±100 the full control effect; nearly all actives have a fitted effect of over 60% in size
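Complex of BAZ2B and biotin-H3K14Ac (50 nM apiece) forms over 30 min at RT, then faces library compounds up to 110 uM for another 30 min; AlphaScreen beads added, 20 min dark incubation, luminescence read.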
* marks the source's active call; other numbers are inactive results; [ ] = remark or other dose. Shown are actives, neighbours in structure and some others; about 10% of the full set was active somewhere. The call rests on the fitted dose curve; in most records, active means well fitted curve in the direction sought with a large enough effect; inconclusive means small, poorly fitted or top-dose-only effect, or another doubt; inactive means no such curve, though single readings can be large; an effect the other way counts as inactive or inconclusive. Potency means the concentration at half of the fitted maximal effect.

What do the screens show for `Cc1cccc(N2C(=O)C(O)=C(C(=O)c3cccs3)C2c2cccc(Oc3ccccc3)c2)n1` (configuration not stated)?
G9a block: 50µM*; JMJD2A Tudor: -33%; GLS inh: 7%; HP1b binding inh: 19%; BAZ2B block: inconclusive

What do the screens show for `COc1ccc(/C=N/NC(=O)c2ccoc2C)cc1CN1CCN(c2ccc(F)cc2)CC1`?
G9a block: inconclusive; JMJD2A Tudor: inconclusive; GLS inh: 14%; HP1b binding inh: inconclusive; BAZ2B block: 79µM*

How did O=C(COC(=O)CNS(=O)(=O)/C=C/c1ccccc1)Nc1cccc2ccccc12 do in these assays?
G9a block: 50µM*; JMJD2A Tudor: 1%; GLS inh: 16%; HP1b binding inh: 26%; BAZ2B block: -22%

What do the screens show for `CCN1CCN(C(=O)CS(=O)Cc2nc(-c3cccc(C)c3)oc2C)CC1` (configuration not stated)?
G9a block: -3%; JMJD2A Tudor: -17%; GLS inh: 3%; HP1b binding inh: 45%; BAZ2B block: -5%

Results for COc1cccc(/C=N/NC(=O)c2cnccn2)c1O ?
G9a block: 6%; JMJD2A Tudor: -17%[11.4 µM]; GLS inh: 17%; HP1b binding inh: 51%; BAZ2B block: 79µM*

What do the screens show for `Cc1cccc(NC(=O)CN2C(=O)CCSc3ccc(S(=O)(=O)N4CCOCC4)cc32)c1C`?
G9a block: -5%[59 µM]; JMJD2A Tudor: 50µM*; GLS inh: 0%; HP1b binding inh: -17%; BAZ2B block: -34%

What do the screens show for `Cc1c(CCOC(=O)c2cc([N+](=O)[O-])cc([N+](=O)[O-])c2)sc[n+]1CC(=O)c1ccc(Br)cc1`?
G9a block: 2.5µM*; JMJD2A Tudor: inconclusive; GLS inh: -15%; HP1b binding inh: -34%; BAZ2B block: 50µM*

How did COCCN=C1N[C@@H](c2cccc(C(F)(F)F)c2)C(C(=O)OC)=C(C)N1Cc1ccccc1 do in these assays?
G9a block: inconclusive; JMJD2A Tudor: inconclusive; GLS inh: -8%; HP1b binding inh: 2%; BAZ2B block: -11%

What do the screens show for `O=S1(=O)C=C(SCCN2CCCCC2)c2ccccc21`?
G9a block: 50µM*; JMJD2A Tudor: 13%; GLS inh: 1%; HP1b binding inh: 37%; BAZ2B block: -8%

What do the screens show for `C=CCn1c(SCC(=O)NC2CCCCC2)nnc1-c1ccccn1`?
G9a block: 10%; JMJD2A Tudor: -8%; GLS inh: -5%; HP1b binding inh: 32%; BAZ2B block: 79µM*

Results for COC(=O)c1cc(S(=O)(=O)N2CCC(C)CC2)ccc1F ?
G9a block: -27%[12.7 µM]; JMJD2A Tudor: 11%; GLS inh: 6%; HP1b binding inh: 35%; BAZ2B block: 2%

Results for N#CCCNS(=O)(=O)c1ccc(C(=O)OCC(=O)Nc2ccc3c(c2)OCO3)cc1 ?
G9a block: -5%[12.7 µM]; JMJD2A Tudor: -15%; GLS inh: 1%; HP1b binding inh: 13%; BAZ2B block: 10%

Results for COc1ccc(/C(O)=C2\C(=O)C(=O)N(CCN(C)C)C2c2cc(OC)c(OC)c(OC)c2)c(C)c1 (configuration not stated) ?
G9a block: inconclusive; JMJD2A Tudor: -31%; GLS inh: 13%; HP1b binding inh: 5%; BAZ2B block: 79µM*

How did COc1ccc(Nc2nc(N)nc(CN3CCOCC3)n2)cc1 do in these assays?
G9a block: -1%; JMJD2A Tudor: 50µM*; GLS inh: 7%; HP1b binding inh: -5%; BAZ2B block: 79µM*

How did COC(=O)CC(NC(=S)NC(=O)c1ccccc1)c1ccc(Br)cc1 (configuration not stated) do in these assays?
G9a block: 40µM*; JMJD2A Tudor: -8%; GLS inh: -4%; HP1b binding inh: 25%; BAZ2B block: -19%

What do the screens show for `CCOC(=O)C1CCCN(S(=O)(=O)c2nc3nc(C)cc(C)n3n2)C1` (configuration not stated)?
G9a block: -7%[0.501 µM]; JMJD2A Tudor: -1%; GLS inh: -2%; HP1b binding inh: 11%; BAZ2B block: -7%

What do the screens show for `Cc1ccc(S(=O)(=O)NC(CC(=O)O)c2ccco2)cc1` (configuration not stated)?
G9a block: inconclusive; JMJD2A Tudor: -13%; GLS inh: -1%; HP1b binding inh: 13%; BAZ2B block: -6%

Results for CC(C)Oc1ccc(C(=O)Nc2ccc(N(C)C)cc2)cc1 ?
G9a block: 3.5µM*; JMJD2A Tudor: inconclusive; GLS inh: 4%; HP1b binding inh: -19%; BAZ2B block: 12%

What do the screens show for `Cc1ccc(NC2=NCCC2)cc1Cl`?
G9a block: -3%[59 µM]; JMJD2A Tudor: -6%; GLS inh: -3%; HP1b binding inh: 17%; BAZ2B block: 39%

How did Cc1nc2cc(C(=O)OCC(=O)Nc3cccc(Cl)c3)ccc2n1-c1ccccc1 do in these assays?
G9a block: 50µM*; JMJD2A Tudor: -23%[57.1 µM]; GLS inh: 2%; HP1b binding inh: 45%; BAZ2B block: 5%

Results for Cc1ccc(CNC(=O)c2c(-c3ccccc3Cl)noc2C)cc1 ?
G9a block: 50%; JMJD2A Tudor: -7%; GLS inh: 0%; HP1b binding inh: 36%; BAZ2B block: 16%

How did CC(=NNC(=S)N(Cc1ccccn1)Cc1ccccn1)c1cnccn1 do in these assays?
JMJD2A Tudor: 18µM*; GLS inh: 2%; HP1b binding inh: inconclusive

How did Cc1ccsc1C(=CCCN1CCC[C@@H](C(=O)O)C1)c1sccc1C do in these assays?
G9a block: 9%[59 µM]; JMJD2A Tudor: -6%; GLS inh: 11%; HP1b binding inh: 24%

Results for O=C(Nc1nnc(SCc2ccccc2)s1)c1cccc([N+](=O)[O-])c1 ?
G9a block: 79µM*; JMJD2A Tudor: -24%; GLS inh: 10%; HP1b binding inh: -3%; BAZ2B block: -7%

What do the screens show for `CCN(CCCNC(=O)C1CCN(S(=O)(=O)N2CCC3(CC2)OCCO3)CC1)c1ccccc1`?
G9a block: inconclusive; JMJD2A Tudor: -25%; GLS inh: 105%; HP1b binding inh: 12%; BAZ2B block: -27%

What do the screens show for `Cc1ccc(C2(C)NC(=O)N(CC(=O)Nc3ccc(N4CCOCC4)cc3N3CCOCC3)C2=O)cc1` (configuration not stated)?
G9a block: -6%[0.501 µM]; JMJD2A Tudor: -13%; GLS inh: 23%; HP1b binding inh: 20%; BAZ2B block: -27%

How did O=C(Nc1ccc(N2CCCC(O)C2)cc1)c1snc2c(=O)[nH]cnc12 (configuration not stated) do in these assays?
G9a block: -37%[59 µM]; JMJD2A Tudor: -16%; GLS inh: 24%; HP1b binding inh: 1%; BAZ2B block: -7%

How did Cn1cnc([N+](=O)[O-])c1SCC(O)CCl (configuration not stated) do in these assays?
G9a block: -5%; JMJD2A Tudor: -16%; GLS inh: 2%; HP1b binding inh: 32%; BAZ2B block: -23%
